Measured values as given in PubChem BioAssay AID651812 (National Center for Advancing Translational Sciences (NCATS), 2012).
Screen size: about 2,100 compounds; about 650 (31%) were called active. Inconclusive results (about 16%) are left out. Calls come from the whole dose curve; as a rule, active = well fitted inhibition curve with a large enough effect; inconclusive = small, poorly fitted or top-dose-only effect; inactive = flat fitted curve, though single readings scatter. This is one part of the list.

assay: qHTS for inhibitors of Vif-A3G interactions: Cherry picks; conditions: HeLa A3G-eYFP + Vif (tagged APOBEC3G with the HIV-1 protein that degrades it), 24 h; Potency: eYFP fluorescence increase; series mostly up to 36.9 µM; note: nearly all actives have a fitted effect of over 80% in size
Method in brief: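 Cherry-picked compounds tested at several concentrations on A3G-eYFP/Vif HeLa cells for 24 hours; loss of Vif-driven degradation read as eYFP fluorescence by cytometric plate imaging, 488 nm excitation, 500-530 nm emission.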
Potency is the fitted concentration of half-maximal effect.

Potency, active:
Cc1nc2cc(NC(=O)CSc3nc4c(C)cccc4cc3C#N)ccc2s1 13 µM
CCCCN(CCC(=O)O)c1ccc(/C=C/c2ccnc3ccccc23)cc1 18.4 µM
CCOC(=O)CN1C(=O)S/C(=C/c2ccc(N3CCCCC3)o2)C1=O 5.8 µM
COc1ccc2nc3ccccc3nc2c1NC(=O)c1ccc(Cl)cc1 20.6 µM
COc1ccc(N=Cc2sc(O)c3ccccc23)cc1 12.5 µM
CCOC(=O)c1cc2n(c1/N=C/N(C)C)-c1ccccc1C2=O 20.6 µM
O=S(=O)(Nc1nc2n(n1)C(c1ccccc1)C=C(c1ccc(Cl)cc1)N2)c1ccccc1 (stereo not given) 18.4 µM
CC(C)CN(CC(C)C)S(=O)(=O)c1ccc(C(=O)Nc2sc3c(c2C(N)=O)CCN(C(C)C)C3)cc1 18.4 µM
Cc1ccc2nc(/C(C#N)=C\c3ccc([N+](=O)[O-])o3)[nH]c2c1 3.26 µM
O=C(N/N=C\C=C\c1ccc([N+](=O)[O-])o1)c1cccs1 15.8 µM
COc1ccc(C(=O)c2sc3nc4c(c(C(F)(F)F)c3c2N)CN(C(C)=O)CC4)cc1OC 18.4 µM
COc1ccc(N=Cc2oc3ccc4ccccc4c3c2O)cc1 7.31 µM
CCOc1cc(N(CC)CC)ccc1/C=C(/C#N)c1nc2ccccc2[nH]1 4.61 µM
CC(O)CN(CC(C)O)c1ccc2c(c1)Cc1cc([N+](=O)[O-])ccc1-2 (stereo not given) 3.26 µM
Cc1ccc(C(=O)CSc2nc(-c3ccccc3)ccc2C#N)cc1 18.4 µM
O=c1c(Cl)c2oc3ccccc3nc-2c2ccccc12 18.4 µM
O=CNc1ccc2c3c(cccc13)-c1ccccc1-2 15.8 µM
CC(OC(=O)/C(C#N)=C/c1ccc(N(C)C)cc1)C(=O)N(C)Cc1ccccc1 (stereo not given) 18.4 µM
Cc1ccc(-c2nc(-c3cc4cccc(OCc5cccc(F)c5)c4oc3=O)no2)cc1 18.4 µM
CCN(CC)S(=O)(=O)c1cc([N+](=O)[O-])ccc1N=Nc1c(O)[nH]c2ccccc12 20.6 µM
O=C1Nc2ccc(Br)cc2C12NNc1ccccc1O2 (stereo not given) 17.7 µM
COc1cc(/C=C(\C#N)c2nc3ccccc3[nH]2)ccc1OCc1ccccc1F 18.4 µM
c1ccc2c(CCc3c[nH]c4ccccc34)ccnc2c1 23.1 µM
Cc1ccc(CNC(=O)c2cccc3c2C(=O)c2ccc(N4CCCCC4)cc2S3(=O)=O)cc1 20.6 µM
N#C/C(=C/c1ccc(N2CCCCCC2)o1)c1cccc(F)c1 3.66 µM
CCN1/C(=C/c2cc[n+](C)cc2)C=Cc2cc(C)ccc21 23.1 µM
CC[n+]1cc(C)ccc1/C=C/c1ccc(N(C)C)cc1 14 µM
Cc1cc(N2CCN(c3ccc([N+](=O)[O-])c4cccnc34)CC2)c2ccccc2n1 20.6 µM
CCN(CC)c1ccc2cc(-c3nc(-c4ccc(Cl)cc4Cl)cs3)c(=O)oc2c1 2.91 µM
O=C(NC1CC1)c1cccc2c1C(=O)c1ccc(N3CCC(Cc4ccccc4)CC3)cc1S2(=O)=O 23.1 µM
O=C(NCc1ccco1)c1cccc2c1C(=O)c1ccc(N3CCC(Cc4ccccc4)CC3)cc1S2(=O)=O 18.4 µM
CCNc1cc(N2CCN(C3CCCCC3)CC2)c2noc3c2c1C(=O)c1ccccc1-3 16.4 µM
Nc1c(C(=O)Nc2ccc(S(=O)(=O)N3CCCC3)cc2)sc2nc3cc4c(cc3cc12)CCC4 8.2 µM
Cc1cccc2cc3c(N)c(C(=O)N4CCCc5ccccc54)sc3nc12 14.6 µM

Potency, inactive:
Cc1nc(CSc2nsc(/C=C/N(C)C)c2C#N)cs1
COc1ccc(C(=O)NC2CCCc3ccccc32)cc1[N+](=O)[O-] (stereo not given)
N#C/C(=C\c1cccnc1)c1nc2ccccc2[nH]1
Cc1cccc(N2CCN(C(=O)c3ccncc3)CC2)c1C
CCOc1ccc(S(=O)(=O)Nc2cc3c(C(=O)OC)c(COC)oc3c3ccccc23)cc1
Cc1nc2c3cc(F)ccc3n(Cc3ccccc3)c2s1
Cc1ccc(S(=O)(=O)N2CCCCC2CCNC(=O)C(=O)NCc2ccco2)cc1 (stereo not given)
N#Cc1c(-c2ccccc2)c(-c2ccccc2)nn(CC(=O)NNC(=O)Nc2ccccc2)c1=O
Cc1ccc([N+](=O)[O-])cc1-c1ccc(/C=C(\C#N)c2[nH]nc(N)c2C#N)o1
Oc1ccc(C=NNC(=S)Nc2ccc(F)cc2)c(O)c1
CCOC(=O)c1[nH]c(C)c(C(=O)Nc2ccc(C)cc2C)c1C
COc1ccc2nc(NC(=O)c3ccc([N+](=O)[O-])o3)sc2c1
COc1cc(C(=O)N/N=C(\C)c2ccccn2)cc(OC)c1OC
CCOc1cccc(-n2nnnc2-c2ccc(OC)cc2)c1
C/C(=N\NC(=S)NCc1ccccc1)c1cccs1
COc1ccccc1C1c2ccc3ccccc3c2Oc2ncn(CCN(C)C)c(=N)c21 (stereo not given)
COc1cc(SC)ccc1C(=O)N1CCN(c2ccccc2OC)CC1
O=C(O)CSc1c2ccccc2cc2ccccc12
CN1C(=O)C(O)(C2COC(C)(C)CC2=O)c2cc(Br)ccc21 (stereo not given)
O=C(Oc1ccc(Cl)c2cccnc12)c1ccco1
CCN(CC)C(=O)Cn1c(=O)n(-c2ccccc2)c(=O)c2c3c(sc21)CCC3
O=C1CN(C(=O)c2cc(Br)c(Br)s2)c2ccccc2N1
Cc1ccc(C(=O)NC(=C(Cl)Cl)S(=O)(=O)c2ccc(Cl)cc2)cc1
COc1ccc(NC(=O)C2Cc3c(-c4cccc(C(C)=O)c4)ccnc3O2)cc1 (stereo not given)
Cc1ccc2oc(/N=C(\N)NC(=O)C(C)(C)C)nc2c1
Cc1ccc2ccc3c(c2n1)NS(=O)(=O)c1ccc(C(F)(F)F)cc1-3
CCOC(=O)Nc1ccc2c3c(cccc13)-c1ccccc1-2
Cc1c(CCCl)c(Cl)n2c(nc3ccccc32)c1C#N
CCCn1c(C2CCCN2c2nc(-c3cccc(Br)c3)cs2)nc2ccccc21 (stereo not given)
CCCn1nnc(NC(=S)NC(=O)c2ccccc2OC)n1
COc1ccc(/C=N/n2cc(-c3ccccc3)nc2N)cc1
Cc1c(=O)n(OCc2ccc(Cl)cc2)c2ccccc2[n+]1[O-]
Cc1ccc(-c2ccc(/C=N/NC(N)=S)o2)cc1
CN(C)C(=O)c1cccc(-c2cnc3c(NC=O)cc(-c4ccccc4F)cn23)c1
CSCC[C@H](NC(=O)[C@H](Cc1ccccc1)n1c(=O)[nH]c2ccccc2c1=O)C(=O)N1CCC[C@@H]1C(=O)O
Cc1ccc(/C=N/NC(=O)CCCOc2ccc(Cl)cc2Cl)cc1
C=CCN=c1scc(-c2ccc(F)cc2)n1/N=C/c1ccccn1
Cc1ccccc1NC(=O)c1sc2nc3c(c(-c4ccco4)c2c1N)CCC3
C/C(=N\NC(=O)C(C)n1nc(C)c([N+](=O)[O-])c1C)c1ccccc1O (stereo not given)
O=C(NCc1ccccc1)C(=O)NCC1COc2ccccc2O1 (stereo not given)
CCOc1ccc(Br)cc1/C(C)=N\NC1=NCCN1
CCN(CC)c1ccc(NC(=O)c2ccc(=O)[nH]c2)cc1S(=O)(=O)Nc1ccc(OC)cc1
COc1cccc(Cn2c(-c3nonc3N)nc3ccccc32)c1
Cc1ccc(C(=O)CSC2=C(C#N)C(c3ccco3)C3=C(CCCC3=O)N2)cc1 (stereo not given)
O=C(Cn1ncc(Cl)c(Cl)c1=O)N1CCN(S(=O)(=O)c2ccc3ccccc3c2)CC1
Cn1c(=S)c2[nH]c(SCCN3CCCC3)nc2n(C)c1=O
COc1ccc(OC)c(S(=O)(=O)N/N=C\c2cn(CC(N)=O)c3ccccc23)c1
Cc1cc(C)cc(NC(=S)NC(=O)C2CC2)c1
O=C1/C(=C/c2ccccc2)CN(C(=O)CCN2CCOCC2)C/C1=C\c1ccccc1
N#Cc1c(Nc2ccccc2)[n+]([O-])c2ccc(Cl)cc2[n+]1[O-]
O=C1CC(c2cc(Br)ccc2F)c2cc3c(cc2N1)CCC3 (stereo not given)
COC(=O)C1CCC(=O)N1C(c1ccc(OC)cc1)c1cc(OC)c(OC)c(OC)c1 (stereo not given)
C=CCNc1nc(-c2ccccc2)c(C(=O)OCC)cc1C#N
O=C(O)c1ccc(N/N=C/C(Br)=C/c2ccccc2)cc1
O=C(N/N=C/c1cccc(F)c1)c1cc(-c2ccco2)nc2ccccc12
Cc1ccc(/C=N/NC(=O)C2COc3ccccc3O2)s1 (stereo not given)
Cc1cc2nc(SCCOC(=O)Nc3cccc(Cl)c3)nc(C)c2cc1C
c1ccc(-c2cccc(-c3ccccn3)n2)nc1
CCOCCC(=O)Nc1ccc2c(c1)c(=O)n(C)n2C/C=C/c1ccccc1
COc1cc(C(=O)N/N=C/c2ccccn2)cc(OC)c1OC
N#CC1=C(N)Oc2cc(N)ccc2C1c1cccc(Br)c1 (stereo not given)
CCCC(=O)NC(c1ccc(OC)cc1)c1c(O)ccc2ccccc12 (stereo not given)
CCn1c2ccccc2c2cc(NC(=O)CNCc3ccccc3OC)ccc21
CC(C)CC(=O)NC(=S)N(Cc1ccccc1)Cc1ccccc1
CCOC(=O)c1csc(NC(=O)c2cc(-c3ccccn3)nc3ccccc23)n1
O=C(COc1ccccc1)NC(=S)Nc1cccc2c(O)cccc12
